# Experimental data as given in the supplement of paper PMC12494721.
# Structures can show the parent of a compound that is named as a salt.
# Key:
# Conditions in all cases: incubation time: 27 h, anaerobic, 37 °C;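 for the amine columns active = adjusted P below 0.05 in both replicates with a change the same way and a mean fold change under 0.8 or over 1.25; inactive = the rest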
# [1] = tested on: Clostridium sporogenes DSM 1664; assay: growth (OD595) fold change vs plate DMSO controls (fold change (ratio)); higher = more growth
# In short: (§1)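 Growth is the fold change relative to the median of plate DMSO controls. Readings came from anaerobic mGAM cultures in 96-well plates grown for 27 h at 37 °C and read at 595 nm. They were blank-subtracted, corrected for compound background with 20 µM compound solutions in water, and converted to OD with a calibration factor of 5. Values are means of 2 biological replicates, and fold changes above 1.5 were set to NA.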
# Escherichia coli IAI1 [2] = assay: as above
# In short: as §1
# [3] = tested on: Klebsiella aerogenes DSM 30053; assay: as above
# In short: as §1
# [4] = tested on: Ruminococcus gnavus DSM 108212; assay: as above
# In short: as §1
# [5] = tested on: Klebsiella aerogenes DSM 30053; assay: fold change of Histamine concentration vs plate DMSO controls (fold change (ratio)); higher = more amine produced, active = hit call of the paper (significant change in both replicates, either direction)
# In short: (§2)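 Anaerobic mGAM cultures of four gut bacterial strains were grown at 37 °C for 27 h in 80 µL wells, starting at OD 0.1 before 1:1 dilution. Compounds were at 20 µM final (sweeteners 50 µM). Whole cultures were extracted with cold acetonitrile/methanol containing 0.1% formic acid and centrifuged. Amines were quantified by LC–triple-quadrupole MS (dynamic MRM) against external calibration curves and drift-corrected within batch. Each value is the fold change versus plate DMSO controls, averaged over 2 biological replicates.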
# [6] = tested on: Clostridium sporogenes DSM 1664; assay: fold change of Tryptamine concentration vs plate DMSO controls (fold change (ratio)); higher = more amine produced, active = hit call of the paper (significant change in both replicates, either direction)
# In short: as §2
# [7] = tested on: Ruminococcus gnavus DSM 108212; assay: as above
# In short: as §2
# Escherichia coli IAI1 [8] = assay: fold change of Putrescine concentration vs plate DMSO controls (fold change (ratio)); higher = more amine produced, active = hit call of the paper (significant change in both replicates, either direction)
# In short: as §2
# [9] = tested on: Klebsiella aerogenes DSM 30053; assay: as above
# In short: as §2
# Escherichia coli IAI1 [10] = assay: fold change of Cadaverine concentration vs plate DMSO controls (fold change (ratio)); higher = more amine produced, active = hit call of the paper (significant change in both replicates, either direction)
# In short: as §2
# [11] = tested on: Klebsiella aerogenes DSM 30053; assay: as above
# In short: as §2
# [12] = tested on: Ruminococcus gnavus DSM 108212; assay: fold change of 2-Phenylethylamine concentration vs plate DMSO controls (fold change (ratio)); higher = more amine produced, active = hit call of the paper (significant change in both replicates, either direction)
# In short: as §2
Structure (SMILES),growth [1],growth (Escherichia coli IAI1 [2]),growth [3],growth [4],fold change of Histamine concentration [5],fold change of Tryptamine concentration [6],fold change of Tryptamine concentration [7],fold change of Putrescine concentration (Escherichia coli IAI1 [8]),fold change of Putrescine concentration [9],fold change of Cadaverine concentration (Escherichia coli IAI1 [10]),fold change of Cadaverine concentration [11],fold change of 2-Phenylethylamine concentration [12]
C=C1c2cccc(O)c2C(O)=C2C(=O)[C@]3(O)C(O)=C(C(N)=O)C(=O)[C@@H](N(C)C)[C@@H]3[C@@H](O)[C@H]12 [Methacycline hydrochloride] (20 µM),0,0.0377,0.0637,0.836,0.0707 (active),0.0282 (active),0.461 (active),0.177 (active),0.486 (active),0.294 (active),0.536 (active),0.58 (inactive)
COCCc1ccc(OCC(O)CNC(C)C)cc1 (stereo not drawn) [Metoprolol-(+)-tartrate salt] (20 µM),1.01,1.03,1.03,1.05,0.856 (inactive),1.02 (inactive),1.03 (inactive),0.998 (inactive),0.955 (inactive),1.02 (inactive),1 (inactive),0.995 (inactive)
O=C(O)Cc1cc(I)c(Oc2ccc(O)c(I)c2)c(I)c1 [Tiratricol] (20 µM),0.903,1.07,1.04,0.808,1.04 (inactive),0.592 (active),0.827 (inactive),1.05 (inactive),1.01 (inactive),1.03 (inactive),1.01 (inactive),0.884 (inactive)
CCOC(=O)OC(C)OC1=C(C(=O)Nc2ccccn2)N(C)S(=O)(=O)c2ccccc21 (stereo not drawn) [Ampiroxicam] (20 µM),1.02,0.978,1.03,1.1,0.908 (inactive),0.998 (inactive),0.999 (inactive),0.976 (inactive),0.998 (inactive),0.983 (inactive),1.01 (inactive),0.99 (inactive)
CCn1cc(C(=O)O)c(=O)c2cc(F)c(N3CCNCC3)cc21 [Norfloxacin] (20 µM),0.0353,0.0339,0.239,0.814,0.0898 (active),0.0308 (active),0.863 (inactive),0.612 (active),0.792 (active),0.161 (active),0.963 (inactive),0.892 (inactive)
C#C[C@]1(O)CC[C@H]2[C@@H]3CCC4=C(CCC(=O)C4)[C@H]3CC[C@@]21C [Norethynodrel] (20 µM),0.978,1.04,1,1.02,1.03 (inactive),0.936 (inactive),1.03 (inactive),1.04 (inactive),1.03 (inactive),0.979 (inactive),1.01 (inactive),0.989 (inactive)
CCCC(CCC)C(=O)O [Valproic acid] (20 µM),1.23,1.01,0.99,0.931,0.977 (inactive),1.07 (inactive),1.11 (inactive),0.943 (inactive),0.971 (inactive),0.999 (inactive),0.999 (inactive),1.1 (inactive)
CCN(CC)CCOCCOC(=O)C(CC)(CC)c1ccccc1 [Oxeladin citrate] (20 µM),1.05,0.997,1,1.01,0.957 (inactive),1.01 (inactive),0.889 (inactive),1.01 (inactive),1.02 (inactive),1.01 (inactive),0.994 (inactive),0.865 (inactive)
O=C(Cn1cnnn1)N[C@@H]1C(=O)N2C(C(=O)O)=C(CSc3nncs3)CS[C@H]12 [Ceftezole] (20 µM),0,0.855,1.05,0.188,0.895 (inactive),0.0131 (active),0.114 (active),0.749 (inactive),0.967 (inactive),1.61 (inactive),1.04 (inactive),0.105 (active)
CN1CC2c3ccccc3Oc3ccc(Cl)cc3C2C1 (stereo not drawn) [Asenapine maleate] (20 µM),1.1,0.969,1.04,0.834,0.986 (inactive),1.05 (inactive),0.905 (inactive),1 (inactive),1.02 (inactive),0.973 (inactive),0.998 (inactive),0.917 (inactive)
Cc1c(Cl)cccc1Nc1ccccc1C(=O)O [Tolfenamic acid] (20 µM),1.18,1.01,1.06,1.14,0.917 (inactive),0.901 (inactive),0.951 (inactive),1.07 (inactive),0.984 (inactive),1.07 (inactive),1.01 (inactive),0.937 (inactive)
COC(=O)C1=C(C)NC(C)=C(C(=O)OC)C1c1ccccc1[N+](=O)[O-] [Nifedipine] (20 µM),1.07,1.12,0.991,0.883,1.05 (inactive),1.02 (inactive),1 (inactive),1.05 (inactive),1.01 (inactive),0.955 (inactive),1 (inactive),0.92 (inactive)
CC(C)c1nc(CN(C)C(=O)N[C@H](C(=O)N[C@@H](Cc2ccccc2)C[C@H](O)[C@H](Cc2ccccc2)NC(=O)OCc2cncs2)C(C)C)cs1 [Ritonavir] (20 µM),1.01,0.962,0.987,0.983,1.08 (inactive),0.822 (inactive),0.942 (inactive),0.943 (inactive),1.01 (inactive),0.99 (inactive),0.985 (inactive),0.939 (inactive)
CNCCC=C1c2ccccc2C=Cc2ccccc21 [Norcyclobenzaprine] (20 µM),1.1,1.02,1.01,1.09,0.997 (inactive),0.985 (inactive),0.939 (inactive),1 (inactive),0.993 (inactive),1.02 (inactive),0.994 (inactive),0.935 (inactive)
O=C1c2ccccc2C(=O)C1c1ccccc1 [Phenindione] (20 µM),1.17,0.963,0.969,1.07,1.08 (inactive),1 (inactive),1.01 (inactive),0.958 (inactive),1 (inactive),0.984 (inactive),0.976 (inactive),0.977 (inactive)
CCCOC(=O)NCCCN(C)C (20 µM),1.08,0.981,0.968,1.17,1.06 (inactive),1.05 (inactive),1.09 (inactive),0.952 (inactive),0.821 (inactive),0.93 (inactive),1.05 (inactive),1.22 (inactive)
Cc1cc(-n2c(=O)[nH]c(=O)n(C)c2=O)ccc1Oc1ccc(SC(F)(F)F)cc1 [Toltrazuril] (20 µM),1.1,0.997,1.05,1.09,0.976 (inactive),0.941 (inactive),0.792 (inactive),1.01 (inactive),1 (inactive),1.08 (inactive),1.01 (inactive),0.81 (inactive)
CCC[C@H](N[C@@H](C)C(=O)N1[C@H](C(=O)O)C[C@@H]2CCCC[C@@H]21)C(=O)OCC [Perindopril] (20 µM),0.997,1,1.05,1.21,0.997 (inactive),0.965 (inactive),1.02 (inactive),0.914 (inactive),1.03 (inactive),0.993 (inactive),1.01 (inactive),0.995 (inactive)
CCN(CCO)CCCC(C)Nc1ccnc2cc(Cl)ccc12 (stereo not drawn) [Hydroxychloroquine sulfate] (20 µM),1.08,0.955,0.95,0.855,1.09 (inactive),0.967 (inactive),0.991 (inactive),0.915 (inactive),1.04 (inactive),0.999 (inactive),0.982 (inactive),1.02 (inactive)
CC(=O)OCC(=O)[C@@]12OC(C)(C)O[C@@H]1C[C@H]1[C@@H]3C[C@H](F)C4=CC(=O)C=C[C@]4(C)[C@@]3(F)[C@@H](O)C[C@@]12C [Fluocinonide] (20 µM),0.81,0.961,0.997,0.976,1 (inactive),1.07 (inactive),0.936 (inactive),0.978 (inactive),1 (inactive),0.972 (inactive),0.988 (inactive),0.911 (inactive)
CCS(=O)(=O)CCn1c([N+](=O)[O-])cnc1C [Tinidazole] (20 µM),0,0.988,0.99,0.176,0.852 (inactive),0.0351 (active),0.0414 (active),1.01 (inactive),0.977 (inactive),1.04 (inactive),0.993 (inactive),0.0315 (active)
CC(=O)[C@H]1CC[C@H]2[C@@H]3C=CC4=CC(=O)CC[C@@]4(C)[C@@H]3CC[C@]12C [Dydrogesterone] (20 µM),1.08,0.983,0.99,0.994,1.03 (inactive),0.933 (inactive),0.978 (inactive),0.911 (inactive),1.01 (inactive),1.04 (inactive),0.983 (inactive),1 (inactive)
CCCCCN(CCCCC)C(=O)C(CCC(=O)O)NC(=O)c1ccc(Cl)c(Cl)c1 (stereo not drawn) [Lorglumide sodium salt] (20 µM),0.981,1.02,1.02,1.01,0.987 (inactive),0.763 (active),0.94 (inactive),1.07 (inactive),1.01 (inactive),1.03 (inactive),1.01 (inactive),0.919 (inactive)
CN(C)CCN1C(=O)c2ccccc2N(C)c2ccccc21 [Dibenzepine hydrochloride] (20 µM),1.02,0.993,0.972,0.677,1.06 (inactive),0.993 (inactive),1.03 (inactive),1.01 (inactive),1.01 (inactive),1.02 (inactive),0.985 (inactive),1.06 (inactive)
